These results are taken from PubChem BioAssay (Tox21).

Molecules are shown by their SMILES. Several values for one entry are separate records, joined by “and”; a condition that tells them apart may be missing. Equal entries are not always repeated. Results filed as inconclusive are left out. Entries that show only a call come without a potency. A structure can be active in one record and inactive in another. Activity calls are given as the source filed them. The call rests on the fitted dose curve; in most records, active means well fitted cell-killing curve with a large enough effect in the repeat runs; inconclusive means weak or mixed curves, or effect the other way; inactive means flat fitted curve, though single readings scatter.
Potency means the concentration at half of the fitted maximal effect.

This assay is described as follows: qHTS RealTime-Glo MT Cell Viability Assay in HEK293 cells - 32 hour (AID 1224868). Further: nearly all actives have a fitted effect of over 50% in size. On activity change, negative = cytotoxic: top concentration of the series differs between compounds. To be noted: RealTime-Glo luminescence; series mostly up to 76.8 µM; activity change, negative = cytotoxic: at the top concentration. An excerpt: National Center for Advancing Translational Sciences [NCATS]
NIH Chemical Genomics Center [NCGC]
U.S. Environmental Protection Agency [EPA]
National Institutes of Environmental Health Sciences [NIEHS]
National Toxicology Program [NTP]
U.S. Food and Drug Administration [FDA]
Measure of cell viability is critical in the cell-base assay. Analysis of cell viability is necessary for the characterization of cell responses to cytotoxic drugs and environmental stress. A RealTime-Glo MT Cell Viability Assay to monitor cell viability in real time of continues cell culture during 40 hours of compound treatment was used to screen Tox21 10K library compounds in Hek293 cells. The RealTime-Glo MT Cell Viability Assay is a nonlytic, homogeneous, bioluminescent method to measure cell viability in real time using a simple, plate-based method. The assay involves adding NanoLuc luciferase and a cell-permeant prosubstrate to cells in culture. Viable cells reduce the proprietary prosubstrate to generate a substrate for NanoLuc luciferase. This substrate diffuses from cells into the surrounding culture medium, where it is rapidly used by the NanoLuc Enzyme to produce a luminescent signal. The signal correlates with the number of viable cells, making the assay well suited for cytotoxicity studies.
Tox21 Assay Protocol Summary:
The mixture of Hek293 cell suspension and reagents were dispensed at 600cells/6 ul/well in 1536-well tissue culture treated black solid bottom plates using a Multidrop dispenser. After the assay plates were incubated at a 37 C/5% CO2 incubator for 5 hours, 23 nL of compounds dissolved in DMSO, positive and negative controls was transferred to the assay plate by a pintool work station. The plates were incubated at 37 C for 40 hours. The luminescence intensity were measured at 0h, 8h, 16h, 24h, 32h and 40h time points using ViewLux plate reader during compound treatment.
A general note: Quantitative high-throughput screening tests each substance at several concentrations.
`Oc1ccc(OCc2ccccc2)cc1`: the Potency was 1.07 µM (active) and inactive.

For the molecule `O=C1CCCCC1`, the Potency result is “inactive”.

As to `CCc1ccc(O)cc1`, the Potency result is “inactive”.

Consider `C=C(C)C(=O)OCCCCCC`, for which the Potency entry is “inactive”.

For the molecule `OCCOCCOCCOCCO`, the Potency entry was “inactive”.

Take `CC(C)Cc1ccccc1`: the Potency result was “inactive”.

Take `CCC(C)C=O` (stereo not given): the Potency entry was “inactive and 3.47 µM (active)”.

Consider `NS(=O)(=O)c1cc2c(cc1Cl)NC=NS2(=O)=O`, for which the Potency entry is “inactive”.

For `C=C(C)C(=O)OCC(CC)(COC(=O)C(=C)C)COC(=O)C(=C)C`, the Potency result was “inactive”.

Regarding `CCCCCC/C=C/CCCCCCCC(=O)O`, the Potency result is “inactive”.

`CC(=O)Nc1ccc(C(=O)O)cc1`: the Potency result is “inactive”.

As for `OCC1CCCO1` (stereo not given), the Potency entry is “inactive”.

In the case of `CC(C)(CO)COC(=O)C(C)(C)CO`, the Potency result is “inactive”.

As for `CNC[C@H](O)[C@@H](O)[C@H](O)[C@H](O)CO`, the Potency result was “inactive”.

As to `O=C(O)c1cc(-c2ccccc2)nc2ccccc12`, the Potency result was “inactive”.

Turning to `CC1=CC[C@H]2C[C@@H]1C2(C)C`, the Potency result was “inactive”.

As for `CCc1ccccc1O`, the “activity change, negative = cytotoxic” value was -5.3% (inactive).

With `Oc1ccc2ccccc2c1N=Nc1ccccc1`, the “activity change, negative = cytotoxic” value is 18.8% (inactive).

Turning to `Cc1cc(O)cc(C)c1Cl`, the Potency entry was “inactive”.

For the molecule `O=S(=O)(O)CCS`, the Potency result is “inactive”.

Take `Nc1nc2ncc(CNc3ccc(C(=O)N[C@@H](CCC(=O)O)C(=O)O)cc3)nc2c(=O)[nH]1`: the Potency result was “inactive”.

Regarding `C[C@@H](O)[C@H]1C(=O)N2C(C(=O)O)=C(S[C@@H]3CN[C@H](C(=O)N(C)C)C3)[C@H](C)[C@H]12`, the Potency result is “inactive”.

As for `C=C1C2CCC(C2)C1(C)C` (stereo not given), the Potency result is “inactive”.

Take `CCCCC(CC)COC(=O)/C=C\C(=O)OCC(CC)CCCC` (stereo not given): the Potency entry is “inactive”.

In the case of `CC1Cc2ccccc2N1NC(=O)c1ccc(Cl)c(S(N)(=O)=O)c1` (stereo not given), the Potency entry is “inactive”.

As for `Cc1ccc(N)c(S(=O)(=O)O)c1`, the Potency entry was “inactive”.

`Cc1ccc(C(=O)O)o1`: the Potency entry was “inactive”.

On to `Cc1cc(NS(=O)(=O)c2ccc(N)cc2)no1`, for which the Potency result was “inactive”.

For the molecule `CC1CC(OC(=O)c2ccccc2O)CC(C)(C)C1` (stereo not given), the Potency entry was “inactive”.

With `C=C(C)C(=O)OCCC[Si](OC)(OC)OC`, the Potency result is “inactive”.

Turning to `CC1(C)O[C@@H]2C[C@H]3[C@@H]4C[C@H](F)C5=CC(=O)CC[C@]5(C)[C@H]4[C@@H](O)C[C@]3(C)[C@]2(C(=O)CO)O1`, the Potency result was “inactive”.

On to `O=Nc1ccc(O)cc1`, for which the “activity change, negative = cytotoxic” value was 0.361% (inactive).

For the molecule `COC(=O)c1ccccc1O`, the Potency entry is “inactive”.

With `O=[N+]([O-])C(CO)(CO)CO`, the “activity change, negative = cytotoxic” value is 16% (inactive).

Regarding `c1ccc2ccccc2c1`, the Potency result was “inactive”.

With `COC(=O)Nc1nc2ccc(Sc3ccccc3)cc2[nH]1`, the Potency is 692 nM (active) and 848 nM (active).

For the molecule `C=C(C#N)C(=O)OCC`, the Potency result is “inactive”.

`Nc1c(S(=O)(=O)O)cc(Br)c2c1C(=O)c1ccccc1C2=O`: the Potency result was “inactive”.

For the molecule `S=c1nc[nH]c2nc[nH]c12`, the Potency is 16.9 µM (active).

Regarding `CCCCCCCCCCCCOCC1CO1` (stereo not given), the Potency result is “inactive”.
